High-throughput results as filed in PubChem.
A selection: hits, their analogues and other compounds. The true share with any hit is near 8.6%.
LASV entry inh – inhibitors of Lassa virus binding or entry into cells; Potency, µM (highest dose often 49.2 µM), for the others: at the highest dose activity change, negative = inhibition, hits mostly inhibitors; 18,000 tested, 4.1% active; Lassa virus pseudotyped entry inhibition, cell-based qHTS
Marburg entry – inhibitors of Marburg virus binding or entry into cells. Marburg virus pseudotype entry/binding inhibition, cell-based. Potency, µM (top dose mostly 49.2 µM), without a hit: top-dose activity change, negative = inhibition, usual class: inhibitors. 18,000 tested, 6.5% active
Active calls of the source: *; ? = inconclusive; nt = no result shown; + = active, no number; ! = not confirmed by another sample; [ ] = another dose, or the depositor's remark. Calls come from the whole dose curve; tested in HEK293 cells. % is set by controls: 0 for no effect and ±100 for the full control effect; potency is the fitted concentration of half-maximal effect.

SMILES	LASV entry inh	Marburg entry
C[C@@H]1O[C@@H](O[C@@H]2C=C3CC[C@@H]4[C@H](CC[C@]5(C)[C@@H](c6ccc(=O)oc6)CC[C@]45O)[C@@]3(C)CC2)[C@H](O)[C@H](O)[C@H]1O	1µM*	?
CCc1ccc(S(=O)(=O)O)cc1	-8%	-3%
COc1cc2ncnc(Nc3ccc4c(cnn4Cc4ccccc4)c3)c2cc1OC	-24%	?
CCCCN1CC(COCc2ccccc2)Oc2cccc(Oc3ccc(C)cc3)c2S1(=O)=O (centres undefined)	nt	-25%
O=C(Nc1ccc(Br)cc1)c1cc(Br)c(Br)s1	?	-21%
Cc1ccc(C)c(CN2CCc3nnc(CNC(=O)c4cc(C)oc4C)n3CC2)c1	-4%	+
COCCNc1cc(-c2ccccc2CN(C)C)ncn1	-2%	-15%
COCCN1C(=O)NC(c2ccc(Br)cc2)C(C(=O)OC)=C1C (centres undefined)	-26%[8.59 µM]	-8%[8.59 µM]
N#Cc1ccc2c(c1)C[C@]1(CCCCN3C(=O)c4ccccc4C3=O)Oc3c(c(=O)oc4ccc(F)cc34)[C@@H]2O1	-24%[8.59 µM]	-26%[8.59 µM]
C[N+](C)(CCCCCC[N+](C)(C)CCCN1C(=O)c2ccccc2C1=O)CCCN1C(=O)c2ccccc2C1=O	-6%	5%
C[C@H]1CCCC(=O)CCC/C=C/c2c(O)cc(O)cc2C(=O)O1	-16%	-30%
CC(=O)[C@]12C[C@@H]3CCN(C(=O)N[C@@H]1c1ccccc1)[C@@]32C	-18%[8.59 µM]	?
CCCCCC(=O)N1C[C@H](n2cc(C3CC3)nn2)[C@@H](O)C[C@H]1c1ccc(Cl)cc1	?	-13%
CC(CN1c2ccccc2Sc2ccc(S(=O)(=O)N(C)C)cc21)N(C)C (centres undefined)	-5%	?
CC(C)(C)OC(=O)N[C@@H](Cc1c[nH]c2ccccc12)C(=O)O	-6%	11%
CCCC=Cc1ccc(CN2C(C)C(=O)N(Cc3cn(CCOCOC)nn3)CCS2(=O)=O)cc1 (centres undefined)	nt	-15%
O=C(CCCN1CCC2(CC1)C(=O)N(Cc1cccc(F)c1)CN2c1ccccc1)c1ccc(F)cc1	16µM*	8.9µM*
CCN1C(=O)[C@@H]2[C@H]3[C@H](O)[C@H](O)CC(=NOC[C@@H](O)COCc4ccco4)[C@@H]3CC[C@H]2C1=O	1%[8.59 µM]	-22%[8.59 µM]
COc1cc2c(cc1Nc1nc(Nc3ccsc3C(N)=O)c3cc[nH]c3n1)N(C(=O)CN(C)C)CCC2	nt	1.6µM*
Cc1ccc(NC(=O)c2ccnc(N3CCCC3)c2)cc1-c1ccc(C(=O)NCC2CC2)cc1	nt	45%
OC[C@@H]1O[C@H](OC2[C@@H](O)[C@@H](O)C(O)O[C@@H]2CO)[C@H](O)[C@@H](O)[C@@H]1OC1O[C@H](CO)[C@@H](O)[C@H](O)[C@@H]1O (some centres undefined)	5%	8%
CN1CCN(c2ccc(Nc3c4ccccc4nc4ccccc34)cc2)CC1	?	2µM*
N#C[C@@H]1C[C@@H]2C[C@@H]2N1C(=O)[C@@H](N)C12CC3CC(CC(O)(C3)C1)C2	-1%	1%
COC(=O)CC1OC1[C@H](C)[C@@H](OC)C(C)C (some centres undefined)	nt	-15%[8.59 µM]
COC(=O)C(C(=O)OC)[C@@H]1O[C@@]23COC=C[C@]2(C)[C@@H]3c2ccccc21	3%[8.59 µM]	?
SMILES	LASV entry inh	Marburg entry
C[C@H]1C[C@@H](C)O[C@@]2(C1)C(=O)Nc1ccccc12	5%[8.59 µM]	5%[8.59 µM]
OCCN1CCN(CCCN2c3ccccc3Sc3ccc(Cl)cc32)CC1	?	2.2µM*
COc1ccc([C@]23Cc4c(ccc5ccccc45)[C@H](O2)C2=C(CCCC2=O)O3)cc1	13%[8.59 µM]	-21%[8.59 µM]
O=C1C(Nc2ccccc2)=CC(=O)c2ncccc21	11µM*	5.6µM*
CC(C)C[C@H]1C(=O)N2CCC[C@H]2[C@]2(O)O[C@](NC(=O)[C@@H]3C[C@@H]4c5cccc6[nH]cc(c56)C[C@H]4N(C)C3)(C(C)C)C(=O)N12	-15%	?
CC(=O)N[C@@H](CC(=O)N[C@@H](CCC(=O)O)C(=O)O)C(=O)O	5%	3%
O=C(CSc1ncccn1)NCC1Cc2cccc(-c3ncccn3)c2O1 (centres undefined)	-5%	141µM*
O=C1OC2(CCCCC2)CC2=C1[C@H]1O[C@](CCCCN3C(=O)c4ccccc4C3=O)(Cc3ccccc31)O2	-21%[8.59 µM]	?
COc1cc(CN2CCC3(CCC(CNC(=O)c4ccccc4)O3)CC2)cc(OC)c1 (centres undefined)	-11%	13µM*
CC[C@]1(O)CC[C@H]2[C@@H]3CCC4=CCCC[C@@H]4[C@H]3CC[C@@]21C	14µM*	-21%
C[C@H]1[C@H](N=[N+]=[N-])[C@H](O)CCO[C@@H]1c1ccccc1	8%[8.59 µM]	13%[8.59 µM]
COC(=O)C1(C(=O)OC)C/C=C\Cc2ccccc2[C@@H]1C[N+](=O)[O-]	0.25µM*!	-4%
COc1cc2c(cc1OC)[C@@H]1O[C@](CCCCN3C(=O)c4ccccc4C3=O)(C2)Oc2c1c(=O)oc1ccccc21	-1%[8.59 µM]	3%[8.59 µM]
CN(Cc1ccccc1)Cc1ccccc1	-4%	2%
COc1ccc2c(c1)OC/C(=C\c1ccc(OC)c(O)c1)C2=O	-17%	13µM*
COC(=O)C1=C2C=C(C)CC(C)N2C(=O)NC1c1ccccc1 (centres undefined)	18%[8.59 µM]	30%[8.59 µM]
CCN(CC)CCCN(c1ccccc1)C1Cc2ccccc2C1	8.9µM*	3.5µM*
c1ccc(C[C@@H](c2ccccc2)N2CCCCC2)cc1	-7%	?
C#CCN1CC(=O)N(COC(=O)C2C(C=C(C)C)C2(C)C)C1=O (centres undefined)	-7%	-6%
C=C(C[C@@]1(C(=O)OC)C=C[C@@H](C)[C@H](c2ccccc2Br)N1C(=O)C(F)(F)F)c1ccccc1	-4%[8.59 µM]	-14%[8.59 µM]
CCCCCC(=O)N1C[C@@H](O)[C@H](n2cc(-c3ccc(F)cc3)nn2)C[C@H]1c1ccc(C)cc1	10%	-9%
CCCCCC(=O)N1C[C@@H](O)[C@H](n2cc(C3CC3)nn2)C[C@H]1c1ccc(Cl)cc1	14%	?
O=C1[C@@H]2[C@H]3[C@H](O)[C@H](O)CC(=NOC[C@@H](O)COCc4ccco4)[C@H]3CC[C@H]2C(=O)N1C[C@@H]1CCCO1	-14%[8.59 µM]	4%[8.59 µM]
CCN(CC)CCOc1ccc(-c2nc3cc(Cl)ccc3s2)cc1	?	13µM*
O=C1CSC2(CCN(CCCN3c4ccccc4Sc4ccc(Cl)cc43)CC2)N1	?	22µM*
SMILES	LASV entry inh	Marburg entry
COC(=O)N[C@@H](c1ccccc1)[C@]1(C(C)=O)CCCC1=O	10%[8.59 µM]	-4%[8.59 µM]
CC1=CC2CC(CCO)OP(=O)(OC1)O2 (centres undefined)	-19%	-2%
Cn1cc(C2=C(c3cn(CCCSC(=N)N)c4ccccc34)C(=O)NC2=O)c2ccccc21	18µM*	16µM*
N#Cc1ccc(OCc2cn(CC(=O)c3ccc(O)cc3)nn2)cc1	-15%	14%
COc1ccc(NC(=O)c2ccc(-c3ccc(C)c4ccccc34)o2)cc1	26%	14%
C=CCP1(=O)O[C@H](C=C)C[C@H](C=C)O1 (some centres undefined)	4%	38%
